Test results reported in the supplement of paper PMC4466140.

Key:
Assay in all cases: SPOT peptide array binding signal intensity (averaged, normalized) (arbitrary units (background-subtracted, floor 0; scale differs between SH3 domains)); higher = stronger binding of the SH3 domain to the peptide
AgAbp1 = target: AgAbp1
How it was run: (§1)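 Four yeast species supplied the SH3 domains, which were expressed as GST fusions in E. coli BL21(DE3) and purified on glutathione Sepharose. Incubation with cellulose membranes carrying synthetic 15-mer peptides, cysteines exchanged for serines, ran overnight at 4°C at 10 μg/ml in TBS-based blocking buffer. Binding signal is reported as normalized, background-subtracted spot intensity averaged over replicates, in arbitrary units not shared between domains.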

AgBbc1 = target: AgBbc1
How it was run: as §1

AgBem1-D1 = target: AgBem1-D1
How it was run: as §1

AgBzz1-D1 = target: AgBzz1-D1
How it was run: as §1

AgBzz1-D2 = target: AgBzz1-D2
How it was run: as §1

AgCyk3 = target: AgCyk3
How it was run: as §1

AgFus1 = target: AgFus1
How it was run: as §1

AgHof1 = target: AgHof1
How it was run: as §1

AgHse1 = target: AgHse1
How it was run: as §1

AgLsb1 = target: AgLsb1
How it was run: as §1

AgLsb4 = target: AgLsb4
How it was run: as §1

AgMyo5 = target: AgMyo5
How it was run: as §1

AgNbp2 = target: AgNbp2
How it was run: as §1

AgRvs167 = target: AgRvs167
How it was run: as §1

AgSho1 = target: AgSho1
How it was run: as §1

AgSla1-D1-D2 = target: AgSla1-D1-D2
How it was run: as §1

AgSla1-D3 = target: AgSla1-D3
How it was run: as §1

CaAbp1-D1 = target: CaAbp1-D1
How it was run: as §1

CaAbp1-D2 = target: CaAbp1-D2
How it was run: as §1

CaBbc1 = target: CaBbc1
How it was run: as §1

CaBem1-D1 = target: CaBem1-D1
How it was run: as §1

CaBzz1-D1 = target: CaBzz1-D1
How it was run: as §1

CaBzz1-D2 = target: CaBzz1-D2
How it was run: as §1

CaCyk3 = target: CaCyk3
How it was run: as §1

CaFus1 = target: CaFus1
How it was run: as §1

CaHof1 = target: CaHof1
How it was run: as §1

CaHse1 = target: CaHse1
How it was run: as §1

CaLsb1 = target: CaLsb1
How it was run: as §1

CaLsb4 = target: CaLsb4
How it was run: as §1

CaMyo5 = target: CaMyo5
How it was run: as §1

CaNbp2 = target: CaNbp2
How it was run: as §1

CaRvs167 = target: CaRvs167
How it was run: as §1

CaRvs167-3 = target: CaRvs167-3
How it was run: as §1

CaSho1 = target: CaSho1
How it was run: as §1

CaSla1-D1-D2 = target: CaSla1-D1-D2
How it was run: as §1

CaSla1-D3 = target: CaSla1-D3
How it was run: as §1

ScAbp1 = target: ScAbp1
How it was run: as §1

ScBbc1 = target: ScBbc1
How it was run: as §1

ScBem1-D1 = target: ScBem1-D1
How it was run: as §1

ScBzz1-D1 = target: ScBzz1-D1
How it was run: as §1

ScBzz1-D2 = target: ScBzz1-D2
How it was run: as §1

ScCyk3 = target: ScCyk3
How it was run: as §1

ScFus1 = target: ScFus1
How it was run: as §1

ScHof1 = target: ScHof1
How it was run: as §1

ScHse1 = target: ScHse1
How it was run: as §1

ScLsb1 = target: ScLsb1
How it was run: as §1

ScLsb2 = target: ScLsb2
How it was run: as §1

ScLsb3 = target: ScLsb3
How it was run: as §1

ScLsb4 = target: ScLsb4
How it was run: as §1

ScMyo3 = target: ScMyo3
How it was run: as §1

ScMyo5 = target: ScMyo5
How it was run: as §1

ScNbp2 = target: ScNbp2
How it was run: as §1

ScPex13 = target: ScPex13
How it was run: as §1

ScRvs167 = target: ScRvs167
How it was run: as §1

ScSho1 = target: ScSho1
How it was run: as §1

ScSla1-D1-D2 = target: ScSla1-D1-D2
How it was run: as §1

ScSla1-D3 = target: ScSla1-D3
How it was run: as §1

SpAbp1-D1 = target: SpAbp1-D1
How it was run: as §1

SpBbc1 = target: SpBbc1
How it was run: as §1

SpBzz1-D1 = target: SpBzz1-D1
How it was run: as §1

SpBzz1-D2 = target: SpBzz1-D2
How it was run: as §1

SpCyk3 = target: SpCyk3
How it was run: as §1

SpHof1 = target: SpHof1
How it was run: as §1

SpHof1-2 = target: SpHof1-2
How it was run: as §1

SpHof1-3 = target: SpHof1-3
How it was run: as §1

SpHse1 = target: SpHse1
How it was run: as §1

SpLsb1 = target: SpLsb1
How it was run: as §1

SpLsb4 = target: SpLsb4
How it was run: as §1

SpMyo1 = target: SpMyo1
How it was run: as §1

SpNbp2 = target: SpNbp2
How it was run: as §1

SpPex13 = target: SpPex13
How it was run: as §1

SpRvs167 = target: SpRvs167
How it was run: as §1

SpSla1-D1-D2 = target: SpSla1-D1-D2
How it was run: as §1

SpSla1-D3 = target: SpSla1-D3
How it was run: as §1

Binder: EAEEAAPQLPSRSSA
- SPOT peptide array binding signal intensity (AgAbp1): 7
- SPOT peptide array binding signal intensity (AgBbc1): ≤ 0
- SPOT peptide array binding signal intensity (AgBem1-D1): ≤ 0
- SPOT peptide array binding signal intensity (AgBzz1-D1): 8.5
- SPOT peptide array binding signal intensity (AgBzz1-D2): 8.5
- SPOT peptide array binding signal intensity (AgCyk3): ≤ 0
- SPOT peptide array binding signal intensity (AgFus1): 8
- SPOT peptide array binding signal intensity (AgHof1): 0.5
- SPOT peptide array binding signal intensity (AgHse1): 3.5
- SPOT peptide array binding signal intensity (AgLsb1): 16
- SPOT peptide array binding signal intensity (AgLsb4): 3510
- SPOT peptide array binding signal intensity (AgMyo5): ≤ 0
- SPOT peptide array binding signal intensity (AgNbp2): ≤ 0
- SPOT peptide array binding signal intensity (AgRvs167): 11.3
- SPOT peptide array binding signal intensity (AgSho1): ≤ 0
- SPOT peptide array binding signal intensity (AgSla1-D1-D2): ≤ 0
- SPOT peptide array binding signal intensity (AgSla1-D3): 2
- SPOT peptide array binding signal intensity (CaAbp1-D1): ≤ 0
- SPOT peptide array binding signal intensity (CaAbp1-D2): ≤ 0
- SPOT peptide array binding signal intensity (CaBbc1): ≤ 0
- SPOT peptide array binding signal intensity (CaBem1-D1): ≤ 0
- SPOT peptide array binding signal intensity (CaBzz1-D1): 1
- SPOT peptide array binding signal intensity (CaBzz1-D2): 3.25
- SPOT peptide array binding signal intensity (CaCyk3): ≤ 0
- SPOT peptide array binding signal intensity (CaFus1): 5
- SPOT peptide array binding signal intensity (CaHof1): 0.25
- SPOT peptide array binding signal intensity (CaHse1): 6.75
- SPOT peptide array binding signal intensity (CaLsb1): 1.75
- SPOT peptide array binding signal intensity (CaLsb4): 6000
- SPOT peptide array binding signal intensity (CaMyo5): 1
- SPOT peptide array binding signal intensity (CaNbp2): ≤ 0
- SPOT peptide array binding signal intensity (CaRvs167): 340
- SPOT peptide array binding signal intensity (CaRvs167-3): 6.25
- SPOT peptide array binding signal intensity (CaSho1): ≤ 0
- SPOT peptide array binding signal intensity (CaSla1-D1-D2): ≤ 0
- SPOT peptide array binding signal intensity (CaSla1-D3): ≤ 0
- SPOT peptide array binding signal intensity (ScAbp1): 6
- SPOT peptide array binding signal intensity (ScBbc1): ≤ 0
- SPOT peptide array binding signal intensity (ScBem1-D1): ≤ 0
- SPOT peptide array binding signal intensity (ScBzz1-D1): 9
- SPOT peptide array binding signal intensity (ScBzz1-D2): 10
- SPOT peptide array binding signal intensity (ScCyk3): 1
- SPOT peptide array binding signal intensity (ScFus1): ≤ 0
- SPOT peptide array binding signal intensity (ScHof1): 4.25
- SPOT peptide array binding signal intensity (ScHse1): ≤ 0
- SPOT peptide array binding signal intensity (ScLsb1): 283
- SPOT peptide array binding signal intensity (ScLsb2): 12.5
- SPOT peptide array binding signal intensity (ScLsb3): 7150
- SPOT peptide array binding signal intensity (ScLsb4): 3370
- SPOT peptide array binding signal intensity (ScMyo3): ≤ 0
- SPOT peptide array binding signal intensity (ScMyo5): ≤ 0
- SPOT peptide array binding signal intensity (ScNbp2): ≤ 0
- SPOT peptide array binding signal intensity (ScPex13): 128
- SPOT peptide array binding signal intensity (ScRvs167): 1500
- SPOT peptide array binding signal intensity (ScSho1): ≤ 0
- SPOT peptide array binding signal intensity (ScSla1-D1-D2): 7
- SPOT peptide array binding signal intensity (ScSla1-D3): 0.75
- SPOT peptide array binding signal intensity (SpAbp1-D1): ≤ 0
- SPOT peptide array binding signal intensity (SpBbc1): ≤ 0
- SPOT peptide array binding signal intensity (SpBzz1-D1): ≤ 0
- SPOT peptide array binding signal intensity (SpBzz1-D2): ≤ 0
- SPOT peptide array binding signal intensity (SpCyk3): 1
- SPOT peptide array binding signal intensity (SpHof1): 0.5
- SPOT peptide array binding signal intensity (SpHof1-2): 3.5
- SPOT peptide array binding signal intensity (SpHof1-3): 1
- SPOT peptide array binding signal intensity (SpHse1): 0.5
- SPOT peptide array binding signal intensity (SpLsb1): 4.25
- SPOT peptide array binding signal intensity (SpLsb4): 6420
- SPOT peptide array binding signal intensity (SpMyo1): ≤ 0
- SPOT peptide array binding signal intensity (SpNbp2): ≤ 0
- SPOT peptide array binding signal intensity (SpPex13): 0.5
- SPOT peptide array binding signal intensity (SpRvs167): 2390
- SPOT peptide array binding signal intensity (SpSla1-D1-D2): 2
- SPOT peptide array binding signal intensity (SpSla1-D3): 1
